The values below come from paper PMC7862700, “An all-to-all approach to the identification of sequence-specific readers for epigenetic DNA modifications on cytosine”.

What all share (test): DAPPL (digital affinity profiling via proximity ligation, sequencing); 10 mM Tris-HCl pH 7.5, 50 mM NaCl, 1 mM DTT, 4% glycerol, room temperature, 30 min; GST-TFs on glutathione beads, 16-mer random dsDNA library, 0.1% formaldehyde crosslink after washing; high values mean tight binding
What all share (conditions): protein: recombinant; tags: N-terminal GST; dsDNA, one strand shown

For test [1], the target named is SPI1 (Homo sapiens, UniProt P17947 1-270). A digest of the protocol: (§1)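 Human transcription factors carrying a GST fusion were produced in yeast, bound to glutathione beads, tagged with DNA barcodes and pooled together with a tag-only sample. Each pool was held with 200 nmole of a random double-stranded 16-mer DNA library in Tris/NaCl/DTT/glycerol buffer for 30 min at room temperature, then washed, crosslinked in 0.1% formaldehyde, proximity-ligated with BsaI/T4 ligase (1 h, 37 °C), PCR-amplified and sequenced on an Illumina NextSeq500. Binding signal is the read frequency of each hexamer for a given factor divided by its frequency in the tag-only sample.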

The target in test [2] is SPIB (Homo sapiens, UniProt Q01892 1-262). A digest of the protocol: as §1
SPIB, sequence (Q01892 whole entry): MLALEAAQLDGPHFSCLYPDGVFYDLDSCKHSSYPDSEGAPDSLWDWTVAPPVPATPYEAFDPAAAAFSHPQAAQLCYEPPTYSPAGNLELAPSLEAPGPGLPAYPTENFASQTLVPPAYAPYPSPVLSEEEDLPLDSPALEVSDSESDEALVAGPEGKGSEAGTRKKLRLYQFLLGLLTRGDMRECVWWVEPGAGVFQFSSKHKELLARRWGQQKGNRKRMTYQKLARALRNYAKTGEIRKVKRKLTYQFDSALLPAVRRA
The target of test [3] is T1, ELK3 (Homo sapiens, UniProt P41970 1-407).
T1 sequence: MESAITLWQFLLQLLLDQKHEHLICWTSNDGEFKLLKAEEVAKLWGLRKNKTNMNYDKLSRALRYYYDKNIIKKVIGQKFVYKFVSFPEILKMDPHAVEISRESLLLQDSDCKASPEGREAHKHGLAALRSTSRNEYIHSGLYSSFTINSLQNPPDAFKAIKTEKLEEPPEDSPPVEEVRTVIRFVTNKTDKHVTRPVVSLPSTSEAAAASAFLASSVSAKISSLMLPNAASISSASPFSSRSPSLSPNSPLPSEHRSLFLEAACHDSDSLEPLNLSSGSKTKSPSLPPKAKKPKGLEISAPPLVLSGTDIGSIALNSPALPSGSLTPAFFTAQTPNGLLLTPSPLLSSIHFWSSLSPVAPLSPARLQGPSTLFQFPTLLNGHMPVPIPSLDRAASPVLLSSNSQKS
A digest of the protocol: as §1

For test [4], the target named is T2, ELF3 (Homo sapiens, UniProt P78545 1-371).
T2 sequence: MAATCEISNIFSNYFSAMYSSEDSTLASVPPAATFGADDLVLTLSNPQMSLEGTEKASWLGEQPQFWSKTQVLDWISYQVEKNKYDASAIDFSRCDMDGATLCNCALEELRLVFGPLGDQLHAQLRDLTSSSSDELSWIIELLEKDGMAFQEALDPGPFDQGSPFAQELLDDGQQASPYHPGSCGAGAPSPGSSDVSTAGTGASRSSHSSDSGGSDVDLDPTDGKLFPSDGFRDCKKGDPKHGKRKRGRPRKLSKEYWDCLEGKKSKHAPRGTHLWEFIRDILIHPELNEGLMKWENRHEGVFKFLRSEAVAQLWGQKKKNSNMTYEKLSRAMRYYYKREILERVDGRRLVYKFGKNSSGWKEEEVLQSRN
A digest of the protocol:
as §1

Test [5] addresses CRX (Homo sapiens, UniProt O43186 1-299). A digest of the protocol:
as §1

The target in test [6] is ETV1 (Homo sapiens, UniProt P50549 1-477). A digest of the protocol:
as §1

For test [7], the target named is T3, ERF (Homo sapiens, UniProt P50548 1-548).
T3 sequence: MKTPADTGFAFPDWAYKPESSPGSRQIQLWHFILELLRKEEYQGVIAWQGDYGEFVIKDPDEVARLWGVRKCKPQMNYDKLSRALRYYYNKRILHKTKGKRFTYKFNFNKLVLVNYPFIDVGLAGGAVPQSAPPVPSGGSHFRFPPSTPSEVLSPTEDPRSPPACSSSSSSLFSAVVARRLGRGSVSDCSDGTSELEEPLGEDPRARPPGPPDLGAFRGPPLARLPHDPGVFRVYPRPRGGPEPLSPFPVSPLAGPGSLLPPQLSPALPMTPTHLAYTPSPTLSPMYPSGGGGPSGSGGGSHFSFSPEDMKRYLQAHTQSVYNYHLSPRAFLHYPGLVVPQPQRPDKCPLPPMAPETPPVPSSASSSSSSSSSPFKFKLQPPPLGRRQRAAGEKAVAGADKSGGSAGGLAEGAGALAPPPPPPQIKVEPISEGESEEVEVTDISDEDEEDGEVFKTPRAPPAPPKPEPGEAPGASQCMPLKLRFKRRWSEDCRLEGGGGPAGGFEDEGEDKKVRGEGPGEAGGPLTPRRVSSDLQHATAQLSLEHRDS
A digest of the protocol: as §1

For test [8], the target named is T4, ETV3L (Homo sapiens, UniProt Q6ZN32 1-361).
T4 sequence: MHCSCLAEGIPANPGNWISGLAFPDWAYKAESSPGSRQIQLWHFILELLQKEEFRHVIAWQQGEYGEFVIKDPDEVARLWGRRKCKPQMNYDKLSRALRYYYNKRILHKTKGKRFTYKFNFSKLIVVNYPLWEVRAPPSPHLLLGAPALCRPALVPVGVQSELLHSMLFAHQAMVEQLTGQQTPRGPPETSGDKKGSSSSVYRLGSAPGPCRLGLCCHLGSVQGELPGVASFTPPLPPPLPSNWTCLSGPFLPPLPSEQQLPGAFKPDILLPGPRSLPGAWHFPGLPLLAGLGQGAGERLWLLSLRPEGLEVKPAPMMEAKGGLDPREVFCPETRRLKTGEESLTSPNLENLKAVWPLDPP
A digest of the protocol:
as §1

For test [9], the target named is T5, ETV7 (Homo sapiens, UniProt Q9Y603 1-341).
T5 sequence: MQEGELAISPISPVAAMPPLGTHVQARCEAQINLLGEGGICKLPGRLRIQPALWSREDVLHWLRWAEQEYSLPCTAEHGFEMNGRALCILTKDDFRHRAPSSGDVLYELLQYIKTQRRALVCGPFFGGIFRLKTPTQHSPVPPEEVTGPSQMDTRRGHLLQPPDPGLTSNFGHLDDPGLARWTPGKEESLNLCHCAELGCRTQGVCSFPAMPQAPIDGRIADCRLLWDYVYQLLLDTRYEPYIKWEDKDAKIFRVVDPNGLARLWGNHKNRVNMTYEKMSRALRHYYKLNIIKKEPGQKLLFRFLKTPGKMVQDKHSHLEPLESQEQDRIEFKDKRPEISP
A digest of the protocol:
as §1

Test [10] addresses ETV6 (Homo sapiens, UniProt P41212 1-452). A digest of the protocol:
as §1

The target in test [11] is T6, EHF (Homo sapiens, UniProt Q9NZC4 1-300).
T6 sequence: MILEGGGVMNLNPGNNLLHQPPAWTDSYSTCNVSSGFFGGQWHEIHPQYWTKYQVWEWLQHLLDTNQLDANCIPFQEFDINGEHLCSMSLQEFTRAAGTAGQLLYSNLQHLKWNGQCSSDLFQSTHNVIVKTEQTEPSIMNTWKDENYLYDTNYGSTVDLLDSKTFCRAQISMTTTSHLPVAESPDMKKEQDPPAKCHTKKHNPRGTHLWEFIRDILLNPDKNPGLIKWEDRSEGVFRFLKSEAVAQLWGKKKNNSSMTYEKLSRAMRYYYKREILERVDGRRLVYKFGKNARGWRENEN
A digest of the protocol: as §1

Test [12] addresses T7, ETV2 (Homo sapiens, UniProt O00321 1-342).
T7 sequence: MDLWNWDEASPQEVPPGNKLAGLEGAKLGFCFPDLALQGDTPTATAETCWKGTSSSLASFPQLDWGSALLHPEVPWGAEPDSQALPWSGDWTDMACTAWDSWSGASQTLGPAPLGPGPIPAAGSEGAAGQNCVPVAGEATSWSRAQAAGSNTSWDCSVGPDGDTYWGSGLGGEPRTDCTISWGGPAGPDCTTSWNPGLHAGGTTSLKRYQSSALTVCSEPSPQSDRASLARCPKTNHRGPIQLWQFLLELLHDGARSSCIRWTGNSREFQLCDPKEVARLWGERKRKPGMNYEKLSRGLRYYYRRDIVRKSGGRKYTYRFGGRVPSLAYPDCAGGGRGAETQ
A digest of the protocol:
as §1

For test [13], the target named is T8, ETV3 (Homo sapiens, UniProt P41162-2 1-143).
T8 sequence: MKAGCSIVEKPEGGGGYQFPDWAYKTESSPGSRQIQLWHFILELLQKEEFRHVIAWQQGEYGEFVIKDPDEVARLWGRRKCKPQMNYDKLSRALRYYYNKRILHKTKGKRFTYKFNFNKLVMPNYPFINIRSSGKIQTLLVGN
A digest of the protocol: as §1

In test [14] the target is T9, FEV (Homo sapiens, UniProt Q99581 1-238).
T9 sequence: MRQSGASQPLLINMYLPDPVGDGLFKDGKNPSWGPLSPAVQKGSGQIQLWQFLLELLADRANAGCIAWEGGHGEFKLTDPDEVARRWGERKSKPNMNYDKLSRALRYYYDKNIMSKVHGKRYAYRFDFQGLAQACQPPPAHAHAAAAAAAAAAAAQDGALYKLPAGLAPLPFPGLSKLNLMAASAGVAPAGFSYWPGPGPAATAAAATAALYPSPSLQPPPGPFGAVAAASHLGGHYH
A digest of the protocol: as §1

Test [15] has as its target T10, ETS2 (Homo sapiens, UniProt P15036 1-469).
T10 sequence: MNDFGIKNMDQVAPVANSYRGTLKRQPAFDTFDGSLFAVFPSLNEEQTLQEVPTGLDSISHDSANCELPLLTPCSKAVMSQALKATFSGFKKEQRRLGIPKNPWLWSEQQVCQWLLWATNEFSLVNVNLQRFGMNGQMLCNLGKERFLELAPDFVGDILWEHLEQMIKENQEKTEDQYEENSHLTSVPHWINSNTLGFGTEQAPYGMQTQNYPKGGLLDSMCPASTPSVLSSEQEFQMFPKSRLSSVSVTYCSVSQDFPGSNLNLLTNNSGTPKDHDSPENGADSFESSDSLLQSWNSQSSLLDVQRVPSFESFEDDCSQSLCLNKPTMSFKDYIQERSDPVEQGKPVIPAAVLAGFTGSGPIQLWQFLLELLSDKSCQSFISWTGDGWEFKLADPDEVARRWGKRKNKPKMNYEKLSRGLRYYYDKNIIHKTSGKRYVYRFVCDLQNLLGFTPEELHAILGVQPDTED
A digest of the protocol: as §1

CRX, sequence (O43186 whole entry): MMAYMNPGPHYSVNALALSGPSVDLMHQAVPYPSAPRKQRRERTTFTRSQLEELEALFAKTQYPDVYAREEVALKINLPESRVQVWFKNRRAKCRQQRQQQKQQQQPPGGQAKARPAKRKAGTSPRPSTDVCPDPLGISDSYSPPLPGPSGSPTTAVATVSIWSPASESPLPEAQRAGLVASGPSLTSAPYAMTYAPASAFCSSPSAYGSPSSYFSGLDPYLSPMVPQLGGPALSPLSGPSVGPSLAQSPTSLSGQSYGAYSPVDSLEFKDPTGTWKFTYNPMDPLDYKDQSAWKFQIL
ETV1, sequence (P50549 whole entry): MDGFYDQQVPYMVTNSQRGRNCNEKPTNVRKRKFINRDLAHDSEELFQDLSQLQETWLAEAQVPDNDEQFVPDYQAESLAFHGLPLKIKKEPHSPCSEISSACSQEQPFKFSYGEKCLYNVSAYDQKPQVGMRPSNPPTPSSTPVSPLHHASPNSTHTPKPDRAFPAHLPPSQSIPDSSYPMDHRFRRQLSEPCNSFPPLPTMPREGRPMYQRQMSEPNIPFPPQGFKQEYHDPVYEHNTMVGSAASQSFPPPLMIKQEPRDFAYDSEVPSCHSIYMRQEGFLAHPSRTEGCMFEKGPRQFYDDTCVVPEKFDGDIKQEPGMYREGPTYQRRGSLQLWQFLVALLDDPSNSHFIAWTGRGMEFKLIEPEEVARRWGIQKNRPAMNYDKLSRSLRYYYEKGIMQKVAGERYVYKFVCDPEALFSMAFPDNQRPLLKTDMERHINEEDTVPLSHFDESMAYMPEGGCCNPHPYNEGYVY
ETV6, sequence (P41212 whole entry): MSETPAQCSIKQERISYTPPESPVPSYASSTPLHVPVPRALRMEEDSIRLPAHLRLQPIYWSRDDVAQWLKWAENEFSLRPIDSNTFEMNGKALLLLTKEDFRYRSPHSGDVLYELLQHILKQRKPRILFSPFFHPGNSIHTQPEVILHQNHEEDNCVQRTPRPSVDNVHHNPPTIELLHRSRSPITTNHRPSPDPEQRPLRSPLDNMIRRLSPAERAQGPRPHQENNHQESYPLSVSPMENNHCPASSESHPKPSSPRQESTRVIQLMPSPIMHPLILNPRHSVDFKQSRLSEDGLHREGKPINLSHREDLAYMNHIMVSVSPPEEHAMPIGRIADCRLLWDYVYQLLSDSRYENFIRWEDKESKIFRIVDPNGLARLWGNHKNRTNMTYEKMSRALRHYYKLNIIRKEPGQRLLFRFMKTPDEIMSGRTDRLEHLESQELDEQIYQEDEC

AGTTTA: the binding signal is 1.01 fold enrichment (6-mer frequency, TF over GST control) in [1]; 1.04 fold enrichment (6-mer frequency, TF over GST control) in test [2]; 1.03 fold enrichment (6-mer frequency, TF over GST control) in test [3]; 1.11 fold enrichment (6-mer frequency, TF over GST control) in test [4]; 1.08 fold enrichment (6-mer frequency, TF over GST control) in test [5]; 1.04 fold enrichment (6-mer frequency, TF over GST control) in test [6]. Further, the binding signal in [7] was 1.01 fold enrichment (6-mer frequency, TF over GST control); in test [8] it was 1.09 fold enrichment (6-mer frequency, TF over GST control); in test [9] it was 1.02 fold enrichment (6-mer frequency, TF over GST control); in [10], 1.12 fold enrichment (6-mer frequency, TF over GST control).
For GCGGCT, the binding signal in [11] is 1.02 fold enrichment (6-mer frequency, TF over GST control); in [12] it was 1.08 fold enrichment (6-mer frequency, TF over GST control); in [5] it was 1.05 fold enrichment (6-mer frequency, TF over GST control); in [7], 1.08 fold enrichment (6-mer frequency, TF over GST control); in [13], 1 fold enrichment (6-mer frequency, TF over GST control); in test [10], 1 fold enrichment (6-mer frequency, TF over GST control).
For the sequence AGCCCA, the binding signal in [14] is 1.01 fold enrichment (6-mer frequency, TF over GST control); in test [12] it was 1.04 fold enrichment (6-mer frequency, TF over GST control); in test [4], 1.04 fold enrichment (6-mer frequency, TF over GST control); in test [5], 1.05 fold enrichment (6-mer frequency, TF over GST control).
In the case of GACTTG, the binding signal in test [4] was 1.08 fold enrichment (6-mer frequency, TF over GST control).
For the sequence CCTAGT, the binding signal in test [4] was 1.04 fold enrichment (6-mer frequency, TF over GST control); in test [6] it was 1.02 fold enrichment (6-mer frequency, TF over GST control); in test [7], 1 fold enrichment (6-mer frequency, TF over GST control); in [15], 1.06 fold enrichment (6-mer frequency, TF over GST control).
Take AGGCTA: the binding signal in test [3] is 1.05 fold enrichment (6-mer frequency, TF over GST control); in test [12] it was 1 fold enrichment (6-mer frequency, TF over GST control); in test [5] it was 1.19 fold enrichment (6-mer frequency, TF over GST control).
As for TTGGGA, the binding signal in test [12] was 1.03 fold enrichment (6-mer frequency, TF over GST control); in test [5] it was 1.04 fold enrichment (6-mer frequency, TF over GST control).
